# High-throughput results as filed in PubChem.
# Pol eta inh: DNA polymerase eta (human) inhibition; recombinant Pol eta, fluorescent DNA replication assay; Potency, µM (titrated, usually from 114 µM), most hits filed as inhibitors; Q9Y253; 390,000 compounds, 1.2% hits
# Target sequence (Q9Y253 whole entry, looked up): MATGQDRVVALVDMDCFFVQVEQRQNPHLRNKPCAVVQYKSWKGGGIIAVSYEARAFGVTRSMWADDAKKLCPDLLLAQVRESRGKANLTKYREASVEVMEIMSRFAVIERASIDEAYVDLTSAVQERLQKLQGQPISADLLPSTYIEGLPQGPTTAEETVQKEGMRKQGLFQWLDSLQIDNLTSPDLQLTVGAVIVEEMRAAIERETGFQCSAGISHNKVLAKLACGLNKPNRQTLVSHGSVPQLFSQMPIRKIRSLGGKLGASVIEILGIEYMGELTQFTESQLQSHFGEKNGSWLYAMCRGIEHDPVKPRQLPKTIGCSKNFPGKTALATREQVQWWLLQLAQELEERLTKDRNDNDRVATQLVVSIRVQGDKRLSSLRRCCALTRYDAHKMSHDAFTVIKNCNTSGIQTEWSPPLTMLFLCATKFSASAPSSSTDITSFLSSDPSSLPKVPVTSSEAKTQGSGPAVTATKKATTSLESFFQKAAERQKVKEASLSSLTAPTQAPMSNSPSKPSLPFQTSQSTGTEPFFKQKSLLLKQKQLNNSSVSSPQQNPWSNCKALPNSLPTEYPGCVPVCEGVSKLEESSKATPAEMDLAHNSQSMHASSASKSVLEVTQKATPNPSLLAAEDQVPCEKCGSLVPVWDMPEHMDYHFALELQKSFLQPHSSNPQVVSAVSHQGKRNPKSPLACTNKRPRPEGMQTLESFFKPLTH
#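 Pol eta at 10 nM preincubated with compounds 15 min at room temperature; reaction started with fluorescent substrate (50 nM final) and read kinetically at 0 and 10 min.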
# Pol iota inh: inhibitors of human DNA polymerase iota; Pol iota fluorescent replication assay, 10 min; Q9UNA4; Potency, µM (highest dose often 115 µM), most hits filed as inhibitors; 390,000 compounds, 1% hits
#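 Pol iota at 10 nM preincubated 15 min with compounds at room temperature; reaction started with fluorescent substrate, 50 nM final. Fluorescence read kinetically at 0 and 10 min; buffer-only wells as negative control.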
# WRN helicase inh: blocks human WRN helicase; Q14191; WRN helicase unwinding, fluorescent forked duplex, kinetic; Potency, µM (top dose mostly 114 µM), most hits filed as inhibitors; 360,000 compounds, 0.46% hits; further: nearly all actives have a fitted effect of over 55% in size
#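 WRN at 20 nM final preincubated with compound 15 min at room temperature; reaction started with 100 nM fluorophore/quencher forked duplex oligonucleotide and 2 mM ATP final. Unwinding followed kinetically by red fluorescence (ex 525, em 598 nm).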
# Pol kappa inh: blocks human DNA polymerase kappa activity | 400,000 compounds, 0.53% hits | AID 588579 | Potency, µM (series often up to 107 µM), hits mostly inhibitors | purified Pol kappa, fluorescent DNA synthesis assay, 10 min | Q9UBT6
#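 Kinetic fluorescence screen: compound preincubated 15 min RT with 10 nM enzyme; 50 nM substrate (final) initiates; reads at 0/10 min.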
# Pol beta inh: blocks human DNA polymerase beta activity | P06746 | Pol beta primer extension/strand displacement, fluorescence kinetic | Potency, µM (series often up to 114 µM), hits mostly inhibitors | 340,000 compounds, 1.3% hits
#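 Reaction started by 50 nM substrate onto compound-treated Pol beta (10 nM, 15 min preincubation, room temperature); plates read at 0 min and 10 min. Normalized concentration-effect data fitted by four-parameter Hill equation.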
# PI5P4Ka inh: inhibitors of human PI5P4K alpha | P48426 | PI5P4Kalpha enzyme, ADP-Glo luminescence, 60 min; stronger effect = lower value | max response, % | 330,000 compounds, 1.2% hits | AID 652105; active means max response of -50% or lower; inconclusive means between -30% and -50%; inactive means -30% or higher; further: value at the top dose of about 77 µM
#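 PI5P4Kalpha ADP-Glo assay; 5 microM ATP final; 60 min RT reaction; HEPES pH 7.4/EGTA/CHAPS, 5% DMSO; controls lacking substrate or enzyme; luminescent end-point.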
# A number is an active result; n = inactive; u = inconclusive; x = no result shown; [ ] = dose if it differs, or a comment. Shown are actives, neighbours in structure and some others; about 2.8% of the full set was active somewhere. Unless noted, the call rests on the fitted dose curve; in most records, active means well fitted curve in the direction sought with a large enough effect; inconclusive means small, poorly fitted or top-dose-only effect, or another doubt; inactive means no such curve, though single readings can be large; an effect the other way counts as inactive or inconclusive.
SMILES,Pol eta inh,Pol iota inh,WRN helicase inh,Pol kappa inh,Pol beta inh,PI5P4Ka inh
CCN(CC)c1ccc(/C=C/c2sc3ccccc3[n+]2CCCCI)cc1,x,50.1µM,x,u,x,x
N#CCC(=O)Nc1ccc(C(=O)OCC(=O)NNC(=O)c2cccs2)cc1,u,u,n,n,x,n
CCc1nc2oc3cc(OC)ccc3c(=O)c2c(=O)n1Cc1ccco1,n,u,n,n,25µM,u
C/C(=N\NC(=O)c1ccc(O)cc1)c1ccc2c(c1)Nc1ccccc1S2,n,n,n,n,n,-77
O=c1cc(COc2ccccc2Cl)nc2scc(-c3ccccc3)n12,u,u,x,u,n,x
COCCSc1ccccc1C(=O)Nc1ccc(Cl)cc1,n,10µM,n[11.6 µM],n,n,n
O=C(NCc1ccco1)c1nc2c(nnn2Cc2ccccc2Cl)c(=O)[nH]1,n,n,n,n,n,x
COc1ccc(-n2c(=O)c3c4c(sc3n(CC(=O)Nc3cc(C)[nH]n3)c2=O)CCC4)c(OC)c1,n,79.4µM,n,n,n,n
Cn1nc(-c2ccc(OCC(=O)Nc3cccc(C(F)(F)F)c3)cc2)c2ccccc2c1=O,79µM,n,x,n,u,x
CCN(CC(=O)N1CCC(C(N)=O)CC1)S(=O)(=O)c1ccc(Cl)cc1,n,n,n,n,n,n
Brc1ccc(C=C2C=c3ccccc3=C2)cc1,x,n,x,n,x,x
COC(=O)c1ccc(NC(=O)CN(C)S(=O)(=O)c2ccc(Br)s2)cc1,n,n,x,n,n,x
O=C(N/N=C/c1cccnc1)c1ccc(O)cc1,n,n,n,n,n,n
Cc1ccc2nc(-c3ccc(NC(=O)CSc4ccccc4)cc3)[nH]c2c1,n,35.5µM,n,n,22.4µM,x
CC(C)(C)c1cc(C(C)(C)C)c2oc(=O)c(-c3nc4ccc(C(=O)O)cc4[nH]3)cc2c1,n,n,x,n,n,x
CSc1ccc(CNC(=O)C2(C)CCCN2CC(C)C)cc1 (stereo unspecified),x,x,n,x,x,n
COc1ccccc1C(C)NCC(=O)NC(=O)NCc1ccco1 (stereo unspecified),u,50µM,n,n,x,n
Nc1ccn([C@@H]2O[C@H](CN=C3NS(=O)(=O)c4ccccc43)[C@@H](O)[C@H]2O)c(=O)n1,n,x,n,x,x,n
Cc1ccc(-n2nc(CO)c(C(=O)NCCCc3ccccc3)n2)cc1,n,n,x,n,n,x
Cc1ccc(NS(=O)(=O)c2ccc(-c3coc(C)n3)cc2)c(Cl)c1,n,x,n,x,x,n
COc1ccccc1/C=C/C(=O)c1c2c(c(C)[nH]c1=O)CCCC2,n,n,n,n,n,x
O=C(COc1ccc2c3c(c(=O)oc2c1)CCCC3)NCCCn1ccnc1,n,n,n,n,n,n
O=C(c1ccc2c(c1)N(Cc1cccc(F)c1)C(=O)c1ccccc1S2)N1CCOCC1,u,u,x,n,50µM,x
O=C(O)c1ccc2c(c1)C(=O)N(Cc1ccc3c(c1)OCO3)C2=O,n,u,n,n,n,n
Cc1ccc(S(=O)(=O)Cc2ccc(C(=O)NC3CCCCCC3)o2)cc1,n,u,n,n,n,n
SMILES,Pol eta inh,Pol iota inh,WRN helicase inh,Pol kappa inh,Pol beta inh,PI5P4Ka inh
C#CCOCCOCCOCCNc1nc(N2CCN(C(=O)Cn3cc(CCCN=C(N)N)nn3)CC2)nc(N2CCN(C(=O)Cn3cc(CCCN=C(N)N)nn3)CC2)n1,x,x,x,x,1.6µM,x
NC(CSC(c1ccccc1)(c1ccccc1)c1ccc2c(c1)OCO2)C(=O)O (stereo unspecified),35.5µM,x,n[11.6 µM],x,x,u
CCOc1ccc2oc(C(=O)N3CCN(c4ccccn4)CC3)c(C)c2c1,20µM,u,n,n,u,n
S=c1nc(C2CC2)[nH]c2ccccc12,25µM,u,n,n,u,u
Cc1c(N)cc(N)cc1C(=O)O,n,45µM,n,89µM,n,n
CCn1c(CC(=O)Nc2ccccc2Cl)nnc1SCC(=O)NC1CCCC1,n,n,n,n,n,n
COc1cccc(Cn2c(=O)c(-c3ccc(Cl)cc3)nc3cncnc32)c1,x,x,x,n,x,x
O=c1c2ccccc2c2ccccc2c(=O)n1Nc1ccccc1,n,x,n,x,x,n
O=C(NCc1cccs1)C1CC(c2ccc(Cl)cc2)=NO1 (stereo unspecified),n,n,n,n,n,n
CCN=C1S/C(=C\c2ccc(-c3cccc(C(=O)O)c3)o2)C(=O)N1CC,20µM,u,n,n,11µM,n
C/C(=N\NC(=O)c1cc2ccccc2cc1O)c1ccccn1,n,n,n,n,n,-54
COc1cccc(C(=O)c2ccccc2NC(C)=O)c1,n,x,n,x,x,n
CN=C(c1ccco1)n1c(=S)nc(-c2ccco2)n(C)c1=S,u,u,u,n,n,-68
CC1=C[C@@H](O)CC(C)(C)[C@@H]1/C=C/C(C)=C/C=C/C(C)=C/C=C/C=C(C)/C=C/C=C(C)/C=C/C1=C(C)C[C@H](O)CC1(C)C,x,x,x,n[19.4 µM],x,x
Cc1cc(OC(C)C(=O)NCC2CCC(C(=O)O)CC2)c2c(C)c(Cc3ccccc3)c(=O)oc2c1 (stereo unspecified),u,79µM,n[11.6 µM],n,n,n
Cc1cccc(NC(=O)Cn2nnc(-c3nc(-c4ccncc4)no3)c2N)c1,x,n,x,n,56µM,x
N#Cc1cccc(NC(=O)c2cc(C3CCCCN3C(=O)CCCc3ccccc3)on2)c1 (stereo unspecified),x,x,n,x,x,n
CN(C)c1ccc(C=c2c3ccccc3n3c2cc(-c2ccc(Cl)cc2)[n+]3C)cc1,u,u,28µM,n,x,-57
COc1ccc2[nH]c3c4c(ccc3c2c1)C(=O)C=CC4=O,u,32µM,n,n,n,-65
COc1ccc2cc(C(=O)N/N=C/c3cc(OC)c(OC)c(OC)c3)[nH]c2c1,u,u,n[11.6 µM],n,10µM,n
C/C=C\C=C/C(=O)Nc1cccc(C2=NOC3(C2)C[C@@H](C(N)=O)N(C(=O)/C=C/C=C\C)C3)c1 (stereo partly specified),7.9µM,10µM,25µM,20µM,6.3µM,-94
COc1cccc(CN(C)Cc2nc(Cc3ccccc3Cl)no2)c1,n,n,n,n,n,n
O=C(NCc1ccco1)c1nn2c(C(F)(F)F)cc(-c3cccs3)nc2c1Br,n,n,n,n,89µM,n
Cc1ccnc(NC(=O)CCS(=O)(=O)c2ccccc2)c1,n,n,n,n,22.4µM,n
C=CCn1c(SCC(=O)N(CC)C2CCS(=O)(=O)C2)nc2cc(C(=O)O)ccc2c1=O (stereo unspecified),n,n,n,n,x,-64
OCCN1CCN(c2nc(-c3ccccc3O)nc3ccccc23)CC1,n,u,n,n,n,n
CCC(C(=O)O)n1c(C(F)(F)F)nc2ccccc21 (stereo unspecified),n,n,n,n,n,n
CCOc1cccc(CNc2ccc(O)cc2)c1OCc1ccccc1Cl,u,8.9µM,u,n,n,n
O=C(NCc1ccco1)c1cccc(NC(=O)c2ccccc2)c1,n,n,n,n,n,n
